# Sampled rows, rich in hits. Any-hit rate of the full collection: about 5.9%.
# S2 tox: Viability Counterscreen for Primary qHTS for Inhibitors of ATXN expression; AID 651635, 2014; S2 cells (HEK-293 line with an ATXN2-luciferase reporter) viability, CellTiter-Fluor protease fluorescence, 24 h; hit rate 0.49% among 400,000; Potency, µM (series often up to 56.7 µM), most hits filed as cytotoxic; note: nearly all actives have a fitted effect of over 40% in size
# ATXN2 expr inh: Primary qHTS for Inhibitors of ATXN expression; HEK-293 ATXN2-luciferase reporter, luminescence, 24 h; Potency, µM (top dose mostly 57 µM), inactives show at the highest dose activity change, negative = inhibition, actives largely listed as inhibitors; hit rate 0.72% among 360,000; AID 1745845, 2022; note: % is set by controls: 0 for no effect and ±100 for the full control effect; nearly all actives have a fitted effect of over 55% in size
#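 qHTS (up to 57 uM final) was run with 24 h compound exposure of reporter cells at 37 °C. Each well was multiplexed: SteadyGlo luminescence measured ATXN2-luciferase expression after a fluorogenic Gly-Phe-AFC viability readout (25 uM final).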
# KB-3-1 cytotox: qHTS assay for MDR1-selective chemotherapeutics: Primary screen using the parental adenocarcinoma cell KB-3-1; KB-3-1 viability, CellTiter-Glo ATP luminescence, 72 h; Potency, µM (highest dose often 46.1 µM), usual class: cytotoxic; hit rate 1.4% among 400,000; AID 1347075, 2019; note: % is set by controls: 0 for no effect and ±100 for the full control effect; nearly all actives have a fitted effect of over 60% in size
#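 KB-3-1 parental drug-naive adenocarcinoma cells in DMEM/10% FBS, incubated 72 h at 37 C with pin-transferred compounds across a concentration series. Viability by CellTiter-Glo luminescence; concentration-response curves fitted after normalization.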
# TGFb SMAD3 inh: qHTS for Inhibitors of TGF-b | HepG2 CAGA-GFP TGF-b/SMAD3 reporter, GFP fluorescence, 18 h; TGF-beta stimulated, 500 pg/mL final | AID 588855, 2011 | hit rate 1.2% among 410,000 | Potency, µM (highest dose often 46.1 µM), inactives show at the highest dose activity, negative = inhibition, actives largely listed as inhibitors; note: % is set by controls: 0 for no effect and ±100 for the full control effect; nearly all actives have a fitted effect of over 65% in size
#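 HEPG2 CAGA-GFP, 1000 cells/well; 2 h settle, 37 C; cpd via pin tool; TGF-b 500 pg/mL final; 18 h, 37 C; GFP imaging ex488/em500-530; %Activity normalised to -TGF-b and +DMSO controls; CRC fit, curve class.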
# HepG2 tox: qHTS for Inhibitors of TGF-b: Cytotox Counterscreen | HepG2 CAGA-GFP viability, ATP luminescence, 18 h | Potency, µM (series often up to 46.1 µM), without a hit: top-dose activity change, negative = cytotoxicity, usual class: cytotoxic | hit rate 0.76% among 410,000 | AID 588856, 2011
#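 CellTiter-Glo luminescence gave cytotoxicity after 18 hours at 37 degrees C. The cells were HepG2 CAGA-GFP in 1% FBS DMEM, stimulated with 500 pg/mL TGF-beta after compound addition. %Activity was normalised to no-cell wells (complete cell-killing) and DMSO (no toxicity), and curves were fitted and classified.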
# KB-V1 cytotox: qHTS assay for MDR1-selective chemotherapeutics: Primary screen using the drug-selected MDR subline cells KB-V1. KB-V1 MDR cells viability, CellTiter-Glo, 72 h. Potency, µM (highest dose often 46.1 µM), hits mostly cytotoxic. hit rate 3.4% among 400,000. AID 1347076, 2019; note: % is set by controls: 0 for no effect and ±100 for the full control effect; nearly all actives have a fitted effect of over 60% in size
#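 KB-V1, DMEM (no phenol red) + 10% FBS; cpd pin-transferred, titration series; 72 h, 37 degrees C; CellTiter-Glo, luminescence. Data normalized, curve-fit.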
# * hit, by the source's call; i = inactive; ? = inconclusive; nt = not tested or not shown. Calls come from the whole dose curve; as a rule, active = well fitted curve in the direction sought with a large enough effect; inconclusive = small, poorly fitted or top-dose-only effect, or another doubt; inactive = no such curve, though single readings can be large; an effect the other way counts as inactive or inconclusive. Potency is the fitted concentration of half-maximal effect.
SMILES,S2 tox,ATXN2 expr inh,KB-3-1 cytotox,TGFb SMAD3 inh,HepG2 tox,KB-V1 cytotox
O=C(NCc1ccccc1)C1Cc2c(-c3ccc(Cl)cc3)ccnc2O1 (centres undefined),i,1.5%,5.8µM*,?,15.4%,1.46µM*
N/C(=N\OC(=O)N1CCOCC1)c1ccc(Br)cc1,i,nt,i,8.0%,-30.5%,20.6µM*
CCn1c2ccccc2c2nnc(SCN3C(=O)c4ccccc4C3=O)nc21,i,6.7%,?,-1.9%,-9.5%,8.2µM*
CN1CC=C2C(C#N)=C(N)C(C#N)(C#N)C(c3cccc(Cl)c3Cl)C2C1 (centres undefined),i,0.8%,i,12.1%,-30.4%,20.6µM*
COc1ccc(-c2cc(C(=O)N/N=C/c3ccc4c(c3)OCO4)c3ccccc3n2)c(OC)c1,i,120.1%,i,-0.7%,11.2µM*,i
CCN(CC)S(=O)(=O)c1cccc(C(=O)Nc2cccnc2)c1,i,2.2%,i,5.7%,1.5%,20.6µM*
CC(NC(=O)CN(C)CC(=O)Nc1cccc(F)c1)c1ccccc1 (centres undefined),i,-13.8%,i,-3.9%,-1.0%,18.4µM*
CC(=O)Nc1ccc(NC(=O)C2Cc3c(-c4ccc5c(c4)OCO5)ccnc3O2)cc1 (centres undefined),i,5.9%,i,15.1%,-11.2%,i
Oc1ccccc1-c1nc(/C=C/c2ccc(F)cc2)nn1-c1ccccc1,nt,nt,nt,-9.2%,-23.8%,nt
COc1ccc(Nc2nc(-c3sc(C)nc3C)cs2)c(OC)c1,?,-19.6%,7.31µM*,14.2%,3.3%,?
O=C1C(Cc2ccccc2)Nc2ncnc(N3CCCCC3)c2N1Cc1ccccc1 (centres undefined),i,-5.2%,i,-1.1%,-8.8%,i
O=C(Nc1nnc([C@@H]2C[C@H](O)[C@@H](CO)O2)s1)Nc1ccccc1Oc1ccccc1,i,4.2%,i,19.1%,1.3%,i
CC[C@H]1OC(=O)[C@H](C)[C@@H](O[C@H]2C[C@@](C)(OC)[C@@H](O)[C@H](C)O2)[C@H](C)[C@@H](O[C@@H]2O[C@@H](C)C[C@H](N(C)C)[C@@H]2O)[C@](C)(O)C[C@@H](C)C(=O)[C@H](C)[C@@H](O)[C@]1(C)O,nt,-0.6%,nt,nt,nt,nt
CCCCCCC[n+]1ccc(/C=C/c2c(C)[nH]c3ccccc23)cc1,nt,nt,0.651µM*,388.3%,-111.3%,i
COc1cc2c(cc1NC(=O)COC(=O)[C@@H](NC(=O)c1ccccc1F)C(C)C)oc1ccccc12,i,19.4%,i,-30.3%,-21.9%,16.4µM*
CC(=O)N1c2ccc(S(=O)(=O)N3CCCCCC3)cc2CC1C(=O)NCc1cccc(C)c1 (centres undefined),i,-0.3%,i,?,7.1%,i
CN(C)c1ccc(CNC(=O)C2(C)Cc3c(-c4ccc5c(c4)OCO5)ccnc3O2)cc1 (centres undefined),i,-8.4%,7.31µM*,-21.6%,-2.6%,11.6µM*
CCCCCCCCCC(=O)N/N=C(\C)c1cccnc1,i,-0.1%,i,-4.3%,-45.3%,i
COCCNc1cc(C)nc2cc(-c3ccc(C)cc3)nn12,nt,27.8%,i,-5.2%,-1.1%,?
COc1cc(NC(=O)Cn2nnnc2-c2ccccc2F)cc(OC)c1OC,nt,nt,nt,-20.5%,-8.8%,nt
C(#Cc1ccc(C#CCN2CCOCC2)cc1)CN1CCOCC1,i,3.9%,i,19.7%,-27.7%,18.4µM*
COc1ccc(CSC2=CS(=O)(=O)c3ccccc3N2)cc1,i,-17.2%,i,-9.5%,-39.5%,23.1µM*
COc1ccc(NC(=O)c2nc[nH]c2C(=O)N[C@@H](CC(C)C)C(=O)OC(C)(C)C)cc1,?,?,?,?,-78.3%,?
Cc1cccc(N2CCN(C(=O)COc3ccc4ccc(=O)oc4c3)CC2)c1C,?,nt,i,?,-26.2%,i
Cc1c(C(=O)C(=O)N2c3ccccc3CC2C)c2ccccc2n1C (centres undefined),i,?,23.1µM*,-18.5%,3.2%,20.6µM*
SMILES,S2 tox,ATXN2 expr inh,KB-3-1 cytotox,TGFb SMAD3 inh,HepG2 tox,KB-V1 cytotox
CN1CCN(c2ncnc3c2ncn3[C@H]2CN(Cc3cccnc3)C[C@@H](CO)O2)CC1,i,-0.1%,i,5.8%,4.1%,i
Cc1cc(NC(=O)c2ccc3c(c2)OCCO3)ccc1NC(=O)c1ccco1,i,-9.1%,i,-8.9%,-38.2%,i
N#Cc1c(NC(=O)c2cccc3ccccc23)sc2c1CCCC2,nt,11.9%,nt,nt,nt,nt
CCc1ccc(/C=C/C(=O)c2c(C)cc(C)[nH]c2=O)cc1,?,?,23.1µM*,?,-61.5%,?
O=C(CCc1nc(-c2ccccc2)no1)NC1CCCCC1,i,6.0%,i,-1.2%,-19.2%,20.6µM*
COc1ccc(S(=O)(=O)Cc2ccc(C(=O)NCCCN(C)c3ccccc3)o2)cc1,i,-13.1%,i,-23.9%,-21.5%,6.51µM*
CCN(C(=O)Cn1nc(Cc2ccncc2)c2ccccc2c1=O)c1cccc(Cl)c1,i,-3.1%,i,?,-34.9%,i
Cc1cccc(NC(=O)CSc2ncc(-c3ccc(Br)cc3)[nH]2)c1,?,?,i,?,12.6µM*,i
c1ccc(CSc2nnc(-c3cccs3)n2Cc2ccco2)cc1,i,1.8%,?,0.0%,-18.6%,?
CCc1nc(SCC(=O)Nc2cc(C)ccc2OC)c2c(C)c(C)sc2n1,i,-0.2%,?,11.3%,-15.9%,?
